Reference: the supplement of paper PMC11732987, “Enantioselective OTUD7B fragment discovery through chemoproteomics screening and high-throughput optimisation” (Communications Chemistry, 2025)

Columns and labels:
Experiment in all cases: log2 ratio of Biotin-Ahx-Ub-VS probe labelling (fragment/DMSO); higher = less target engagement (more negative = stronger competition), active = hit call of the paper (q ≤ 0.05, log2 ratio ≤ -1)
Conditions in all cases: compound concentration: 200 uM; treatment time: 3 h
OTUD6B = target: T1, OTUD6B (UniProt Q8N6M0)
T1 sequence (whole entry): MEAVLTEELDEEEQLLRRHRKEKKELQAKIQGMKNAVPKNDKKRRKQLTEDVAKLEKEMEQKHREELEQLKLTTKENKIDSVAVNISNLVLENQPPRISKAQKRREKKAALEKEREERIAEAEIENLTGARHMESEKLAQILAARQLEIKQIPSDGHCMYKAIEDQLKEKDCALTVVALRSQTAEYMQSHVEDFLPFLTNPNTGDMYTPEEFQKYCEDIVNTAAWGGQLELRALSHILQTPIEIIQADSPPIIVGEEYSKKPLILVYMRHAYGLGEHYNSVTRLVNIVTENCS
Method in brief: (§1)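 Using Biotin-Ahx-Ub-VS at 0.5 µM final for 1 h, DUBs were labelled in HEK293T lysate (495 µg per sample) that had first been treated in triplicate with fragment at 200 µM or vehicle for 3 h. NeutrAvidin enrichment, LysC and trypsin digestion and diaPASEF LC-MS/MS followed. Spectronaut label-free quantities were global-median-normalised. Values are average log2 fragment/vehicle ratios by unpaired t-test, using proteins with ≥2 unique peptides.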

OTUD7B = target: T2, OTUD7B (UniProt Q6GQQ9)
T2 sequence (whole entry): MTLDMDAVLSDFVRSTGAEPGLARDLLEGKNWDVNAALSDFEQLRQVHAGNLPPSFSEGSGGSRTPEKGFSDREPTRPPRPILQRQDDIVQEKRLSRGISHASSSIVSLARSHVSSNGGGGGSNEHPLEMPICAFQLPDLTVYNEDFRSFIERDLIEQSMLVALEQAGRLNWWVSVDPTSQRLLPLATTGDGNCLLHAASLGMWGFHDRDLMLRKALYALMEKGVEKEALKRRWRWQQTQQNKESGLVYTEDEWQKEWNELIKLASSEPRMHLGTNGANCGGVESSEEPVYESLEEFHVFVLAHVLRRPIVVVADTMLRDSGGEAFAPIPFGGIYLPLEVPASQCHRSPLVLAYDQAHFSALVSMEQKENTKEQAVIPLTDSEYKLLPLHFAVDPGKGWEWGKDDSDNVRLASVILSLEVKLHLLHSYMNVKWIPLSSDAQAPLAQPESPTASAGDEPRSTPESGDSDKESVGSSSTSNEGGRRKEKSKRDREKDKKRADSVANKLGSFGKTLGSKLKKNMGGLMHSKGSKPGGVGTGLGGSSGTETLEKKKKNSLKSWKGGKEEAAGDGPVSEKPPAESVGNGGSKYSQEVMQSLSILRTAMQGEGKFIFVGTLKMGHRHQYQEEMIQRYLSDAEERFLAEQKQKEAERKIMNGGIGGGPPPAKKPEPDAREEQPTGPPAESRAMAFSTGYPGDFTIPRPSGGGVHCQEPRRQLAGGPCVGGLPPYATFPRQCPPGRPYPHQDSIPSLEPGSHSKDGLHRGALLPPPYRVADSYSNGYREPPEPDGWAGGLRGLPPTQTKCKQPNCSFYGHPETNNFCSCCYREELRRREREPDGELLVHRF
Method in brief: as §1

PRPF8 = PRPF8 (UniProt Q6P2Q9)
Method in brief: as §1

PSMD7 = target: T3, PSMD7 (UniProt P51665)
T3 sequence (whole entry): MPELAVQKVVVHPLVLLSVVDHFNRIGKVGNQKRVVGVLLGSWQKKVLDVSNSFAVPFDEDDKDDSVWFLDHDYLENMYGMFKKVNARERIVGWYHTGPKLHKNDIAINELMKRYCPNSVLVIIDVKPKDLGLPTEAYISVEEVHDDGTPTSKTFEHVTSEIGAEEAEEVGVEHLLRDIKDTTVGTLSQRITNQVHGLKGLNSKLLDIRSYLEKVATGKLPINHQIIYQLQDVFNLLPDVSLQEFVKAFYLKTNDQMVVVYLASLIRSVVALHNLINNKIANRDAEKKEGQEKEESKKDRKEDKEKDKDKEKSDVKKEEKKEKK
Method in brief: as §1

UCHL1 = UCHL1 (UniProt P09936)
UCHL1, sequence (P09936 whole entry, looked up): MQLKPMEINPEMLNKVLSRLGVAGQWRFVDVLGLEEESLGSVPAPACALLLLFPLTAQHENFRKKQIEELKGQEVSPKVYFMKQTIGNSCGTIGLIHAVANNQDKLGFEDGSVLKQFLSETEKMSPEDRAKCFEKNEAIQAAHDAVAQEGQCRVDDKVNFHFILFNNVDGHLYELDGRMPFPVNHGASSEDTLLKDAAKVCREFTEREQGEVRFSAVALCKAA
Method in brief: as §1

UCHL3 = target: T4, UCHL3 (UniProt P15374)
T4 sequence (whole entry): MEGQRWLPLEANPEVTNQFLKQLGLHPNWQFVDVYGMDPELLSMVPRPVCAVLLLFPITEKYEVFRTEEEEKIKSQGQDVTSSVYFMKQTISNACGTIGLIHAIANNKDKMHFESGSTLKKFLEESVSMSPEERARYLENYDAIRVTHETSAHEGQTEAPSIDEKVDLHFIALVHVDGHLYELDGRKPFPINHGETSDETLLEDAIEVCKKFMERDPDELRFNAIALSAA
Method in brief: as §1

UCHL5 = target: T5, UCHL5 (UniProt Q9Y5K5)
T5 sequence (whole entry): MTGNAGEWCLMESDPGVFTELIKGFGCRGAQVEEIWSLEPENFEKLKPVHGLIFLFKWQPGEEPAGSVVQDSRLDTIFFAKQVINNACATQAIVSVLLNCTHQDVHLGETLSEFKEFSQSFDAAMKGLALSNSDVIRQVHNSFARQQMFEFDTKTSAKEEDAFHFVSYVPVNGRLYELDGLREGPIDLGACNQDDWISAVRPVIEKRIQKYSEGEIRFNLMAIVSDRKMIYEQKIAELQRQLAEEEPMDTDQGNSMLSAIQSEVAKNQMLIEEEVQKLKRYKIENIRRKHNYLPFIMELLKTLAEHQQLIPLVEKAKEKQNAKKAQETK
Method in brief: as §1

USP10 = USP10 (UniProt Q14694)
USP10, sequence (Q14694 whole entry): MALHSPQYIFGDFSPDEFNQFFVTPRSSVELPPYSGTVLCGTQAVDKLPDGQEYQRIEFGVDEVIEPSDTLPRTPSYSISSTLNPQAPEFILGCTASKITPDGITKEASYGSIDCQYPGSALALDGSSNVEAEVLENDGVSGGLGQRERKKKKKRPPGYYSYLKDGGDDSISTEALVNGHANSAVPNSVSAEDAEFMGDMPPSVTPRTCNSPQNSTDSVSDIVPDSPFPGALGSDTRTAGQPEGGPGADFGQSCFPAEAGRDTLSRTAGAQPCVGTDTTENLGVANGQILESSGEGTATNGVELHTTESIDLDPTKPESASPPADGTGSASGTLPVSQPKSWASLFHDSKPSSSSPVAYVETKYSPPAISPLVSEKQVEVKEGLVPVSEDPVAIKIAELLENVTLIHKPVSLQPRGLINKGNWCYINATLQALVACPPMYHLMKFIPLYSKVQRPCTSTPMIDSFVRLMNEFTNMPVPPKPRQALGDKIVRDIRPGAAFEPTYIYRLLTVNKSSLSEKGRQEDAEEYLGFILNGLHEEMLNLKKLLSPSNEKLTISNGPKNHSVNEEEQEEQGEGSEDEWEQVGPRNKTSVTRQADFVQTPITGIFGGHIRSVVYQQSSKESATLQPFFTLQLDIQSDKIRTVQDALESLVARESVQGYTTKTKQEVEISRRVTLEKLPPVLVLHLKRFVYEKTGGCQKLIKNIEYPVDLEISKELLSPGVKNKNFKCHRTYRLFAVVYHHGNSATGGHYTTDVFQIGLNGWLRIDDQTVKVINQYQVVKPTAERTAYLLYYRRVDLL
Method in brief: as §1

USP15 = target: T6, USP15 (UniProt Q9Y4E8)
T6 sequence (whole entry): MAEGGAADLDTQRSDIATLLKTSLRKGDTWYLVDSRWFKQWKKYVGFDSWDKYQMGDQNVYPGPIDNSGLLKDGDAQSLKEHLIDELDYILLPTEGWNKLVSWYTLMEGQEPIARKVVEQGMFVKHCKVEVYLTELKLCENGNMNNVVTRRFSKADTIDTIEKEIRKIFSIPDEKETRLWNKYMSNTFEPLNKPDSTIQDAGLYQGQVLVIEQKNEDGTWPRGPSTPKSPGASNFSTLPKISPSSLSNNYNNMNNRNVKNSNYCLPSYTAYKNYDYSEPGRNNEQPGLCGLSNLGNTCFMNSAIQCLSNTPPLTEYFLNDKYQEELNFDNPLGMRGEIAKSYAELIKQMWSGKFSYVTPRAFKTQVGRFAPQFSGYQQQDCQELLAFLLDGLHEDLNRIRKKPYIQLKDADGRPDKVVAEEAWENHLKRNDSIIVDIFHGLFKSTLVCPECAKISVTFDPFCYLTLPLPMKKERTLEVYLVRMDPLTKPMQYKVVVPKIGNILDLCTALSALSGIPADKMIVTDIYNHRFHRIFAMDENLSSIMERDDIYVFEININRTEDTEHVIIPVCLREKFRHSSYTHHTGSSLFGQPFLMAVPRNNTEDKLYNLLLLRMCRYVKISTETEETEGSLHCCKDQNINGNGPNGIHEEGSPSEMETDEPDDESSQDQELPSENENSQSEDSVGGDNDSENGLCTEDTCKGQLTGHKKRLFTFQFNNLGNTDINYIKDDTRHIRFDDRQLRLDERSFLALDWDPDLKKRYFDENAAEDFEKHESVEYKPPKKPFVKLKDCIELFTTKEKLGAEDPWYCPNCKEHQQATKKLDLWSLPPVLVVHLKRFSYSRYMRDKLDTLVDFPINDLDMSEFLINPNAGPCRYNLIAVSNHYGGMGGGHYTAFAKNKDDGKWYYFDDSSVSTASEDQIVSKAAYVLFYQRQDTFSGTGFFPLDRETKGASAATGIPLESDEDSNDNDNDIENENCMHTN
Method in brief: as §1

USP16 = USP16 (UniProt Q9Y5T5)
USP16, sequence (Q9Y5T5 whole entry, looked up): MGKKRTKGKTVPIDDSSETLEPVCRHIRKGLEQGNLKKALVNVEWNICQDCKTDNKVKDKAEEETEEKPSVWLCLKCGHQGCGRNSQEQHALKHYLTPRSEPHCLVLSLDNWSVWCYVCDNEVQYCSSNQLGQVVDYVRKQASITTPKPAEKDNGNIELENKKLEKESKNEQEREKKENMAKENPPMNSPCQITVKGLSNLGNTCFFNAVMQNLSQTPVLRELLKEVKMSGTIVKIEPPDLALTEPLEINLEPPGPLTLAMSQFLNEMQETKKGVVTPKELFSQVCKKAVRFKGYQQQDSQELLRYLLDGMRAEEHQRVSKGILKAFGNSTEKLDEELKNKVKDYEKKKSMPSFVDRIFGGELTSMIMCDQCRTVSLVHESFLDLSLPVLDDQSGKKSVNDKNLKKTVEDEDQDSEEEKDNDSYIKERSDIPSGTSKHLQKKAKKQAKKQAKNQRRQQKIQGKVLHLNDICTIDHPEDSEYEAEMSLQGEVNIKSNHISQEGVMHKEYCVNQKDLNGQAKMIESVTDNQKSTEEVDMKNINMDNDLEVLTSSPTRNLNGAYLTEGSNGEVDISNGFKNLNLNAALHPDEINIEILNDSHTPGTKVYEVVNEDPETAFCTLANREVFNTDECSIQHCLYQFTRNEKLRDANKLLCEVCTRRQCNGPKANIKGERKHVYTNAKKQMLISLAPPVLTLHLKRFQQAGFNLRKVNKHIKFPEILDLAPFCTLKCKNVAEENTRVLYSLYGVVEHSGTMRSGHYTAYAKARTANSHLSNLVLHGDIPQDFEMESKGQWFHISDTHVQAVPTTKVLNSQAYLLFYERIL
Method in brief: as §1

Measured: log2 ratio of Biotin-Ahx-Ub-VS probe labelling

COc1ccc(C2CCCN2C(=O)CCl)c(OC)c1 (stereo not given)
active: UCHL1 -1.67 | UCHL3 -1.75
inactive: OTUD6B -0.302 | OTUD7B -0.122 | PRPF8 0.164 | PSMD7 -0.138 | UCHL5 -0.34 | USP10 -0.166 | USP15 -0.424 | USP16 -0.285
